# Experimental data reported in PubChem BioAssay (NCI).
# “And” between values parts separate entries of the source, which are not always exact repeats. Equal entries are not always repeated. Compounds without any hit were thinned out: in the full panel of roughly 79,000, 15% have a hit. Values without a mark were called inactive. The source made the active and inactive calls. Cut-off read from the data, not from the text of the source: active = growth inhibition above about 70%; inactive = the rest.
# Tests used:
# [1] = NCI Yeast Anticancer Drug Screen. Data for the rad50 strain (AID 155);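 note: 0% = growth of vehicle-only cultures of the same strain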; conditions: S. cerevisiae rad50 strain growth inhibition, stronger effect = higher value; at 50.0 µM unless noted
# Outline: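 Yeast carrying a defined DNA repair defect were exposed to test compounds, and growth was compared with vehicle-treated controls to give percent inhibition.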
# [2] = NCI Yeast Anticancer Drug Screen. Data for the mec2-1 strain (AID 157); conditions: S. cerevisiae mec2-1 strain, stronger effect = higher value; at 50.0 µM unless noted
# Outline: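 Mutant yeast (mec2-1) grown with compound; growth inhibition relative to vehicle control reported.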
# [3] = NCI Yeast Anticancer Drug Screen. Data for the sgs1 mgt1 strain (AID 161);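 note: 0% = growth of cultures given vehicle only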; conditions: S. cerevisiae sgs1 mgt1 strain, stronger effect = higher value; at 50.0 µM unless noted
# Outline: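 This yeast growth screen uses a strain with defined DNA-repair lesions; compound-treated growth is compared with vehicle-treated growth.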
# [4] = NCI Yeast Anticancer Drug Screen. Data for the cln2 rad14 strain (AID 165);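 note: 0% = growth equal to vehicle treated cultures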; conditions: S. cerevisiae cln2 rad14 strain, stronger effect = higher value; at 50.0 µM unless noted
# Outline: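 Readout is yeast growth inhibition versus vehicle-treated controls, using a strain with cln2 and rad14 alterations exposed to compound.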
# [5] = NCI Yeast Anticancer Drug Screen. Data for the bub3 strain (AID 167); conditions: S. cerevisiae bub3 mutant strain, stronger effect = higher value; at 50.0 µM unless noted
# Outline: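 Compounds were applied to a genetically altered yeast strain carrying a cell-cycle control defect. Growth inhibition was scored against vehicle-treated controls.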
# [6] = NCI Yeast Anticancer Drug Screen. Data for the mlh1 rad18 strain (AID 175); conditions: S. cerevisiae mlh1 rad18 strain growth inhibition, stronger effect = higher value; at 50.0 µM unless noted
# Outline: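 Genetically defined yeast (DNA repair-deficient) exposed to compounds; growth inhibition determined relative to vehicle.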
SMILES,growth inhibition [1],growth inhibition [2],growth inhibition [3] [%],growth inhibition [4] [%],growth inhibition [5] [%],growth inhibition [6]
O=C(NCCNC(=O)C(Br)(Br)Br)C(Br)(Br)Br,82.3% (active),53.5%,58,44.7,69.5,72.8% (active)
CC(=O)[C@@]1(O)CC[C@H]2[C@@H]3CC[C@@H]4C[C@H](O)CC[C@]4(C)[C@H]3[C@H](O)C[C@@]21C,-9.8%,-3.7%,8,-34.1,11.3,-7.85%
Cc1cccc(-c2cc3ccccc3c(Cl)n2)n1,-4%,-23.1%,10.8,-0.6,7.6,7.7%
CC1=CP(=O)(c2ccccc2)CC1 (stereo not given) (tested in a mixture with another compound),-12.2%,-9.2%,6.2,-9.85,-10.4,1.2%
COc1cc(Cc2nccc3cc(OC)c(OC)cc23)c(C(C)=O)cc1OC,21.9%,-22.9%,19.1,14.1,22,22.4%
CCCCCCCCCCSCC(=O)O,-12.8%,-24.6%,-15.5,-3.3,-30.6,-29.5%
OCCCCC(O)CO (stereo not given),-2.55%,-13.7%,-1.1,-8.65,-18.6,-7.3%
COc1ccc(C(OC(=O)Oc2ccccc2)c2ccccc2)cc1 (stereo not given),-9.1%,6.55%,-6.9,-20.1,-16.4,7%
Nn1c(NNC(=O)C(=O)Nc2cc(Cl)c(Cl)cc2Cl)n[nH]c1=S,-6.05%,-16.1%,-6.45,23.8,19.2,1.4%
O=C1NCCCc2nonc21,18.9%,16.4%,7.9,4,4,5.2%
O=C1OC(=O)c2c1nc1ccccc1c2-c1ccccc1,-31.5%,-3.9%,9.35,26,-6.15,23.6%
CCOC(=O)CNC(=O)C(CCC(=O)N(C)O)NC(=O)CCC(N)C(=O)O (stereo not given),-20.1%,-5.5%,-0.8,-0.05,4.25,-35.5%
Nc1ncc2c(=O)[nH][nH]c(=O)c2n1,34.9%,31.6%,16.6,12.4,3.4,-5.5%
CC(=O)NS(=O)(=O)c1ccc(NC(=O)/C=C/C(=O)O)cc1,1.1% and -16.6%,-15.7% and -18.1%,-0.45,-3.05,-11.7,19.9% and -18%
C#CC(O)C1OC(C)(C)OC1C1COC(C)(C)O1 (stereo not given),4.15%,6.5%,13.2,-4.4,-3.6,-5.65%
O=C1NC(=O)C2(CCCC2)N1,-9.4%,8.05%,2.8,-74,7.45,-37.9%
Cc1ccc(NC(=O)C(=O)CC(=O)c2sc(Nc3c(C)cccc3C)nc2C)cc1C,13.4%,-9.95%,1.85,-27.7,-23.4,-2%
CCC(C)(CC)c1ccc(C)cc1OC,-4.9%,8.15%,-7.1,18.6,24.6,6.9%
Cc1ccc(C(=O)CC(Sc2ccccc2N)c2c(Cl)cccc2Cl)c(C)c1 (stereo not given),-7.4%,-26.4%,3.8,-4.5,-11.1,-16.5%
Clc1ccc(/C=C/c2nc(Cl)c(-c3ccc(Cl)cc3)c(Cl)n2)cc1,-15.2%,-18.8%,-3.1,14.3,-23.8,5.3%

SMILES,growth inhibition [1],growth inhibition [2],growth inhibition [3] [%],growth inhibition [4] [%],growth inhibition [5] [%],growth inhibition [6]
CC(C)CCC(C)C1CCC2C3CCC4CC(=O)CC4(C)C3CCC12C (stereo not given),-13.5%,7.2%,-20.1,-10.4,-11.6,2.85%
COc1ccc(NC(=O)CC(=O)n2nc(-c3ccccc3)c(N=Nc3ccccc3C(=O)O)c2-c2ccccc2)cc1,-28.8%,-13.1%,-2.05,2.85,2.25,-13.5%
COc1c2c(cc3c1C(=O)c1c(O)cccc1C3=O)CC(O)CC2 (stereo not given),-14.7%,-33.2%,-13.4,-10.5,2.8,-22.9%
CC(=O)c1c(C)cc2cc(C)cc(O)c2c1O,30.9%,17.9%,1.4,0.6,0.4,29.9%
COc1ccc2c(c1)CCN1CCCc3ccccc3C21 (stereo not given),22.4%,2.75%,6.3,25.8,14.8,-5.75%
c1ccc2c(c1)/C(=N/c1nccs1)N/C2=N\c1nccs1,14.1%,-6.35%,-12.2,-25.6,13.1,-6.65%
COC(=O)c1cc2ccc(OC(C)=O)c(OC(C)=O)c2cn1,20.2%,-20.2%,6.05,9.3,3.35,19.9%
COc1ccc2c(c1)OC[C@@H]1c3cc(NS(=O)(=O)c4ccccc4)cc(OCc4ccccc4)c3O[C@H]21,-16.4%,-8.75%,-13.5,-17.3,1.4,-6.55%
O=C1/C(=C/c2cccc(Br)c2)Cc2ccccc21,20.9%,-7.9%,12.3,18.1,-1.35,15.8%
CCc1n[nH]c(=O)n1-n1c(C)ccc1C,-15.8%,-25.9%,-5.2,3.15,-33,-15.2%
NNC(=O)CC(=O)NN,6.9%,2.05%,-11.4,-10.7,2.95,18.4%
COC(=O)c1cc(Br)cc(Br)c1N,26.1%,-12.9%,0.3,-35.1,3.6,32.4%
COc1ccccc1NC(=O)C1=C(C)NC(C)=C(C(=O)Nc2ccccc2OC)C1c1ccc(C)cc1,12.7%,-10.3%,3.75,12.1,12.3,-0.85%
O=c1c2ccccc2[nH]c(=S)n1C1CCCC1,-7.85%,-6.55%,15.1,-19.9,39.4,-2.15%
OCC1OC(n2cnc3c(/C=C(/O)c4ccccc4)ncnc32)C(O)C1O (stereo not given),-32.6%,-27%,0.35,-13.5,-27.1,5.35%
CCCCn1cnc2c(SC)ncnc21,-8.1%,-23.9%,-18.4,-0.35,-32.8,-3.65%
Cc1ccc(Cl)c(NC(=O)Nc2ccccc2Cl)c1,-3.7%,3.65%,-7.2,-15.2,-2.5,20.4%
COc1cc(/C=C/C(=O)O)ccc1O,-6.1%,-17.1%,16.1,-48,-12.3,17.6%
CC(C)CCOC(=O)C(O)c1ccccc1 (stereo not given),15.6%,2.8%,0.4,-22.2,-25.7,8.45%
O=C(O)c1cccc(-c2ccccc2)c1O.O=C(O)c1cccc(-c2ccccc2)c1O.[Cu],41.2%,39.5%,21.6,2.6,33.9,32.4%
